# The whole screen tested about 150,000 compounds, of which about 540 (0.36%) showed an effect of 50% or more. The entries come from a sample that favours strong results as a whole.
# Tested on: Plasmodium falciparum
# Experiment: Primary screen in NF54 nanoGlo assay, in single point, at 2uM, 72h; a lower Z score goes with more inhibition
# Assay type: functional, Erythrocyte
# Details: timepoint 72 hour
SMILES,% Inhibition,Z score
CN1CCC(N2CCC(CN(Cc3ccncc3)C3CCOCC3)CC2)CC1,0%,0
COc1cccc(CN2CC[C@H]3C(=O)NCCCCCCN(Cc4ccncc4)[C@@H]3C2)n1,-5%,0.65
CN(Cc1ccc(-c2ccccc2)cc1)c1cc([C@H]2C[C@@H](N)C2)nc(N)n1,64%,-8.85
Cc1cccc(CNC(=O)[C@H]2CCN(c3cn[nH]c(=O)c3)C2)c1,-12%,1.58
CCn1ccc(C(=O)N2CCCN(Cc3c(C)noc3C)CC2)n1,-3%,0.35
O=C1c2ccccc2C(=O)N1Cc1nc(-c2cccnc2)no1,-9%,1.34
CC(C)CC[C@@H](CCNCc1ccccn1)c1ccc(Cl)cc1,25%,-3.14
CCc1cccc(NC(=O)N2CCN(C3=CC4=NC[C@H](C)N4C=N3)CC2)c1,58%,-5.02
CCn1ccc(CNCCNc2ccncc2C)n1,-3%,0.68
Cc1cc(N(C)C)nc(NCCNC(=O)Nc2cccc(F)c2C)n1,20%,-2.61
CC(NC(=O)NC(C)c1ccc(-c2cccnc2)cc1)c1ccncc1 (configuration not stated),7%,-1.01
Oc1cc(C(F)(F)F)c2cc3c(cc2n1)OCO3,30%,-3.35
Cc1ccc(N2C(=O)C3C4C=CC(C4=C4CCCCC4)C3C2=O)cc1Cl (configuration not stated),-11%,1.34
Cc1nc(CNC(=O)c2nc3ccccc3[nH]c2=O)cs1,5%,-0.75
CC(C)c1cc(NCCCn2ccnn2)nc(N)n1,-5%,0.75
CN(Cc1ncc(-c2ccccc2)o1)c1ccccc1,-6%,0.5
CC1(C2CC2)CCN(C(=O)c2csnn2)CC1,2%,-0.37
CCOC(=O)CCn1cc(F)c(=O)[nH]c1=O,74%,-6.55
COCCCNC(=O)c1cc(Br)ccc1Br,-3%,0.44
Cc1cccc(NC(=O)[C@H]2CCN(c3cn[nH]c(=O)c3)C2)c1,52%,-0.4
Cc1ccc(Nc2nc(N)nc(Cn3cnc(C)c3C)n2)cc1,-3%,0.51
Cc1cc(NC(=O)c2ccccc2C(=O)c2ccc(Cl)cc2)ccc1N1CCCC1=O,-10%,1.56

SMILES,% Inhibition,Z score
CCN1CCN(c2cccc(NC(=O)c3cc(F)cc4c(=O)c5cc(F)ccc5[nH]c34)c2)CC1,95%,-17.54
COc1ccc(-c2n[nH]c3c2C(=O)C[C@@H](c2ccccc2)C3)cc1,-5%,0.48
NC(=O)NCCC[C@@H]1NC(=O)[C@H](Cc2ccccc2)NC1=O,-12%,1.78
CC(C)[C@@H]1CC[C@H](C)C[C@H]1OC(=O)Cn1cc(-c2ccc(Cl)cc2)[n+]2c1CCC2,79%,-6.99
CC(C)Oc1ccc(-c2cc(C(F)(F)F)n3nc(-c4ccccc4)c(-c4ccccc4)c3n2)cc1,-15%,1.87
CCCCCc1c(C)nc2[nH]n(-c3ccccc3)c(=O)c2c1O,34%,2.26
CC(=O)Nc1c(-c2ccc(C)cc2)c(C)nn1-c1ccc(C(=O)Nc2cc(C)ccn2)cc1,59%,-6.89
Cc1ccc(S(=O)(=O)c2c(NC(=O)c3ccco3)n(C3CCCCC3)c3nc4ccccc4nc23)cc1,-11%,1.85
O=C(NC1CCc2[nH]cnc2C1)N[C@@H]1CCCc2ccccc21 (some centres not stated),4%,-0.51
Cc1cc(OC[C@@H](O)CNC(C)(C)CC(C)(C)C)cc(C)c1Cl,51%,-6.83
O=C(Cc1ccc(N(Cc2ccc(F)cc2)C(=O)c2cccc(F)c2)cc1)NCc1ccccc1,-2%,0.3
CCOC(=O)c1ccc(NC(=O)CC2CCC2)cn1,3%,-0.29
O=C(CN1C=CCC=C1c1nc(-c2ccc(Br)cc2)cs1)c1ccccc1,65%,-4.25
CCOC(=O)c1ncc(Cl)c(C#N)c1Cl,50%,0.88
c1ccc(-c2cc([C@@H]3NCCc4[nH]cnc43)on2)cc1,-4%,0.56
C[C@@H](C(=O)N(C)CC1(CO)CCCC1)N1CCN(C)CC1,-13%,1.47
O=C(Nc1cc(F)cc(F)c1)N1CC[C@H](Cc2ccncc2)C1,-5%,0.93
Cc1ccc(OCC(=O)Nc2noc(-c3ccc(F)cc3)n2)cc1,-8%,1.23
CCCCN1C(=O)c2ccccc2N2C(=O)CC[C@@]12C(=O)Nc1nccs1,25%,-2.95
Cc1ccc(CNC(=O)NCC(=O)N2CCC=C(F)C2)cc1,0%,0.03
CC(=O)Nc1ccc(S(=O)(=O)NC2(c3nc(C)no3)CCCCC2)cc1,-3%,0.55
CN(CC[C@H]1CCCCO1)Cc1ccc2cc(O)ccc2c1,-1%,0.18

SMILES,% Inhibition,Z score
COc1ccc(-n2c(-c3sc(Nc4ccc(Cl)cc4)nc3C)nc3ccccc3c2=O)cc1,-3%,0.38
CN1CCN(C2(CNC(=O)Nc3ccccc3C(F)(F)F)CCCC2)CC1,-2%,0.33
COc1ccccc1N1CCN(C(=O)[C@H](C)n2ccnc2)CC1,-19%,2.94
O=c1c2ccoc2ccn1Cc1ccc(OC(F)F)cc1,-8%,0.89
c1ccc2c(C(c3c[nH]c4ccccc34)c3c[nH]c4ccccc34)c[nH]c2c1,-27%,3.19
CCn1c(-c2cc(NC(=O)c3cc(C)cc(C)c3)[nH]n2)cc2ccc(OC)cc21,17%,-1.96
COc1cc(C)c2[nH]c3c(c(=O)c2c1)CN(CC(=O)Nc1ccc2c(c1)OCCO2)CC3,52%,-1.23
Cc1noc(C)c1S(=O)(=O)Nc1ccc2c(c1)OC1(CCCC1)O2,5%,-0.73
Cc1cccc(N(CCC#N)C(=O)c2cc3ccccc3c(=O)[nH]2)c1,-18%,1.68
O=C(CCN1C(=O)CCC1=O)Nc1cccc(S(=O)(=O)N2CCCCC2)c1,-4%,0.89
CCn1nc(C)cc1C(=O)N[C@H]1CC2(CCCCC2)Oc2ccccc21,-13%,1.49
CO[C@@]12CC[C@@H](OCC3CC3)C[C@@H]1N(C(=O)c1csc(C(C)C)n1)CC2,-2%,0.34
Cc1cccc2ncc(C(=O)N[C@@]34COC[C@@H]3C4)n12,-12%,1.31
c1ccc(-c2nc3c(c(N4Cc5ccccc5C4)n2)CCNC3)nc1,-4%,0.52
CN(C)c1nc(N)cc(-c2ccc(-n3cccn3)cc2)n1,-1%,0.21
CN(CC(=O)Nc1cccc(F)c1)C(=O)C[C@@H]1C=CCC1,12%,-1.67
CCc1cc(NC(=O)Cc2ccc(OC)cc2)nn1-c1ccc(OC)cc1,-2%,0.3
O=C(O)[C@H]1CCCN(c2nc(-c3ccsc3)nc3ccccc23)C1,-12%,2.15
COc1ccc(N2CCN(C(=O)c3ccn4c(-c5ccccc5)nnc4c3)CC2)cc1,-3%,0.29
CCc1ccc(-c2cc(C(=O)Nc3ccc4nc(NS(C)(=O)=O)sc4c3)[nH]n2)cc1,-13%,1.27
N#Cc1nccnc1O[C@H]1CCCN(C(=O)NCc2ccc(Cl)cc2)C1,-10%,1.77
CC1([C@@](O)(C#CC[N+]2(C)CCCCC2)c2ccccc2)CCCC1,60%,-9.64

SMILES,% Inhibition,Z score
Cc1cc(C)c(-c2ccc(C(=O)N(C)CCn3ccnc3C)cc2)cc1C,-5%,0.69
O=C1NC(=O)c2ccc3c4c(ccc1c24)C(=O)N(c1ccccc1)C3=O,73%,-8.98
COc1cc(=O)n2c(c1C(=O)NC1CCN(Cc3ccccc3)CC1)CCCCC2,-8%,0.91
CCn1cc(-c2cc(O)cc(CC[C@H]3CCCCN3)c2)c(C)n1,3%,-0.45
COC(=O)Nc1nc(-c2ccccc2)c(-c2nc3ccccc3c(=O)n2-c2ccc(OC)cc2)s1,51%,-6.56
COCCCN(Cc1ccc(C(O)(c2ccc(OC)cc2)c2ccc(OC)cc2)o1)Cc1ccccc1OC,3%,-0.38
O=C(c1nnn(-c2ccccc2Cl)c1-c1cccnc1)N1CCC(Cc2ccccc2)CC1,40%,-5.19
Cc1cc(F)cc(NC(=O)N2CCCN(C(=O)C(F)(F)F)CC2)c1,-11%,1.45
CCN(CC)c1ncc(CN2CC[C@H](NS(C)(=O)=O)C2)s1,-14%,1.85
O=C(O)c1cccc(-c2noc(C3CC3)n2)c1,11%,-1.45
O=S(=O)(NC1CCc2ccc(Cl)cc21)[C@H]1COC[C@@H]1O (some centres not stated),-11%,1.47
Cc1ccc(C(=O)c2nocc2C(=O)c2cccnc2)cc1,1%,-0.19
Cc1cccc(-n2c(=O)[nH]c3nc(NCCN(C)C)ncc3c2=O)c1C,50%,-0.77
Cc1nn(-c2nc3ccccc3[nH]2)c2c1[C@@H](c1c(C)sc3ccccc13)CC(=O)N2,4%,-0.46
Cc1cc(C)cc(-c2cc3nc(C)cc(N4CCC(C(=O)NCc5cccc(F)c5)CC4)n3n2)c1,75%,-14.36
CCc1cnc(Cn2nc(-c3ccccc3)cc(C(F)(F)F)c2=O)o1,-6%,0.55
Cc1cc(C(=O)N2CCOC3(CCS(=O)(=O)CC3)C2)c(C)s1,-13%,1.28
Oc1cccc(CNc2cccc3cccnc23)c1,27%,-3.62
Cn1cnc2c(NCC(=O)N3CCN(c4ccccc4)CC3)ncnc21,-1%,0.15
CC(C)(C)OC(=O)NCc1cccnc1NC(=O)Cc1ccoc1,10%,-1.94

# From ChEMBL document CHEMBL4888484, “Replenishing the malaria drug discovery pipeline: Screening and hit evaluation of the MMV Hit Generation Library 1 (HGL1) against asexual blood stage Plasmodium falciparum ,using a nano luciferase reporter read-out” (2022)
